biological target: T1, Aspartate--tRNA(Asp/Asn) ligase (Mycobacterium tuberculosis (strain ATCC 25618 / H37Rv)) (UniProt P9WFW3); experiment: Assay for Asp RNA synthetase-1 from Mycobacterium tuberculosis; type: functional; parameters: scale not given: direction of the effect not stated beside the values; details: 30 µM; further: in the data most compounds retested in dose-response had high values
T1 sequence (whole entry): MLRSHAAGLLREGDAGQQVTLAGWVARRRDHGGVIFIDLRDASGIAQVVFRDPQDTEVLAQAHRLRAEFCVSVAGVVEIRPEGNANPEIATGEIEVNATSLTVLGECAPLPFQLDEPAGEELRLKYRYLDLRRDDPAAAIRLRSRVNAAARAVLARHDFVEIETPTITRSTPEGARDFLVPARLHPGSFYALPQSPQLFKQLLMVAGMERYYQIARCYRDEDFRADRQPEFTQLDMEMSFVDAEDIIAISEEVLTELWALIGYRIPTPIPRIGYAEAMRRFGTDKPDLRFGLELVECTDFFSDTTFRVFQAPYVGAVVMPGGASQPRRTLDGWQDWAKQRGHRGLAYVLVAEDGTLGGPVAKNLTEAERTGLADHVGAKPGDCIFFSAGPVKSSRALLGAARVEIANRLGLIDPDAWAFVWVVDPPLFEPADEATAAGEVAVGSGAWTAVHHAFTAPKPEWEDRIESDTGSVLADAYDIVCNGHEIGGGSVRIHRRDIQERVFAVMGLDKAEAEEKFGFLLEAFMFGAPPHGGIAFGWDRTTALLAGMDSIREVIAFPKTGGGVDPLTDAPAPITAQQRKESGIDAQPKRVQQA

Row | SMILES | Percent Effect [%]
1 | Cc1cc(C)n(CC2CCCN2C(=O)c2cc[nH]n2)n1 (stereo not given) | -3.22
2 | Cn1ccc(C(=O)N2CCCC(n3cncn3)C2)cc1=O (stereo not given) | -4.15
3 | O=S(=O)(NCc1ccccc1Cn1cncn1)C1CCCC1 | 1.56
4 | Cc1nc2ccccn2c1CN(Cc1cccnc1)CC1CCCO1 (stereo not given) | 8.51
5 | Cn1ncc(NCc2cc(F)cc(F)c2)c(Cl)c1=O | -1.31
6 | Clc1snnc1CN1CCOC(CNc2cccnn2)C1 (stereo not given) | -1.85
7 | CC(=O)N1[C@H](Cn2cncn2)C[C@@H]2CN(c3ccc(C)nn3)CC[C@@H]21 | -1.81
8 | O=C(c1ccco1)N1C[C@@H]2OCCN(CCN3CCCC3)[C@@H]2C1 | 7.66
9 | CC(C)c1nccn1C1CCCN(C(=O)c2ccc3c(c2)OCO3)C1 (stereo not given) | -0.317
10 | c1ccc(-c2nc(CN3CCOC(Cn4cccn4)C3)no2)cc1 (stereo not given) | -1.51
11 | Cc1nn(C)c(C)c1CC(=O)N1CCCC(n2cccn2)C1 (stereo not given) | -4.75
12 | Cc1ccc(-c2cc(N)c(=O)n(CC(=O)NCC3CCCCC3)n2)s1 | 7.19
13 | Cc1nc(CN2CCCCC2Cn2cncn2)nc2ccccc12 (stereo not given) | 1.73
14 | Cc1occc1C(=O)NCc1ccc(N2CCCC(C(N)=O)C2)cc1 (stereo not given) | 1.75
15 | COc1c(CNC2CCCc3ccccc32)c(C)nn1C (stereo not given) | -1
16 | Cc1nc([C@@H]2C[C@@H]3CCN(C(=O)Cc4ccsc4)C[C@H]3O2)no1 | -2.49
17 | CN(Cc1ccco1)Cc1ccccc1CNC(=O)c1ccncc1 | -0.97
18 | c1ccc(-c2noc(CN3CCC(c4ccn[nH]4)CC3)n2)cc1 | 0.903
19 | CCOC(=O)CCC(=O)NC(C)c1ccc(NC(=O)CC)cc1 (stereo not given) | -8.03
20 | O=C1C[C@H]2[C@@H](CCN2C(=O)c2ccccc2)N1CCN1CCOCC1 | -3.74

Row | SMILES | Percent Effect [%]
21 | Cc1nnc2n1CCN(C(=O)COCCOc1ccccc1)C2 | -0.422
22 | Cc1cc(CN(C)C(=O)NC2CCS(=O)(=O)C2)no1 (stereo not given) | -1.18
23 | CCCc1n[nH]cc1C(=O)N1CCC(c2nccn2CCOC)CC1 | -6.36
24 | NC(=O)Cc1ccc(NC(=O)C2CCOCC2)cc1 | 1.11
25 | COc1c(CNC2CCCc3ccccc32)c(C(C)C)nn1C (stereo not given) | -0.233
26 | O=C(NCCc1ccccn1)NC1CCN(c2ncccn2)CC1 | 1.19
27 | CN(C)c1cc2c(nn1)CCN(C(=O)C1CCc3ccccc31)C2 (stereo not given) | 5.85
28 | COc1ncc(C2CC(=O)NCc3nc4ccccn4c32)cn1 (stereo not given) | -1.4
29 | Cc1nn(C)c(Cl)c1C1CCCN1C(=O)c1ccc2nncn2c1 (stereo not given) | -1.25
30 | Cc1cnc(C(=O)N2CCc3ncnc(C)c3CC2)cn1 | 0.251
31 | COc1c(C2CCCN2C(=O)c2ccc(Cl)o2)c(C)nn1C (stereo not given) | -4.35
32 | O=C(c1cccnc1)N1CCC2(CC1)CCN(c1ccsc1)C2=O | 3.8
33 | CN(Cc1cnn(C)c1)C(=O)NC1CCN(Cc2ccccn2)CC1 | 5.83
34 | Cc1cc(C2CCCN2Cc2ccn(C)c(=O)c2)no1 (stereo not given) | -1.63
35 | CC(C)c1n[nH]c(C2CN(C(=O)c3csnn3)CCO2)n1 (stereo not given) | -5.03
36 | O=C(CCc1nccs1)N1CCN(c2ccccc2F)CC1 | -6.57
37 | CC(=O)N1CC(Cc2nccc3ccn(C)c23)C1 | 1.31
38 | CS(=O)(=O)N1Cc2nccn2CC(Cn2ncccc2=O)C1 (stereo not given) | 1.17
39 | Cc1nn(C)c(C)c1C1CCCN1C(=O)CCCn1cccn1 (stereo not given) | -2.95
40 | Cc1nc(NCc2cccnc2)c2c(n1)c(C)nn2C | 10.4

biological target: Shiga toxin 2 (Escherichia coli O157:H7) (UniProt P09385+P09386); experiment: E. coli 0.157:H7 Shiga Toxin SOP - stx2 screening assay; type: functional; parameters: scale not given: direction of the effect not stated beside the values; details: 30 µM

Row | SMILES | Percent Effect [%]
41 | Cc1cc(C)n(CC2CCCN2C(=O)c2cc[nH]n2)n1 (stereo not given) | -26.2
42 | Cn1ccc(C(=O)N2CCCC(n3cncn3)C2)cc1=O (stereo not given) | -5.76
43 | O=S(=O)(NCc1ccccc1Cn1cncn1)C1CCCC1 | -9.86
44 | Cc1nc2ccccn2c1CN(Cc1cccnc1)CC1CCCO1 (stereo not given) | -8.1
45 | Cn1ncc(NCc2cc(F)cc(F)c2)c(Cl)c1=O | -23.1
46 | Clc1snnc1CN1CCOC(CNc2cccnn2)C1 (stereo not given) | -5.91
47 | CC(=O)N1[C@H](Cn2cncn2)C[C@@H]2CN(c3ccc(C)nn3)CC[C@@H]21 | -4.03
48 | O=C(c1ccco1)N1C[C@@H]2OCCN(CCN3CCCC3)[C@@H]2C1 | -2.25
49 | CC(C)c1nccn1C1CCCN(C(=O)c2ccc3c(c2)OCO3)C1 (stereo not given) | 10.5
50 | c1ccc(-c2nc(CN3CCOC(Cn4cccn4)C3)no2)cc1 (stereo not given) | 4.08
51 | Cc1nn(C)c(C)c1CC(=O)N1CCCC(n2cccn2)C1 (stereo not given) | 20.6
52 | Cc1ccc(-c2cc(N)c(=O)n(CC(=O)NCC3CCCCC3)n2)s1 | 2.09
53 | Cc1nc(CN2CCCCC2Cn2cncn2)nc2ccccc12 (stereo not given) | -15.2
54 | Cc1occc1C(=O)NCc1ccc(N2CCCC(C(N)=O)C2)cc1 (stereo not given) | -14.7
55 | COc1c(CNC2CCCc3ccccc32)c(C)nn1C (stereo not given) | 13.6
56 | Cc1nc([C@@H]2C[C@@H]3CCN(C(=O)Cc4ccsc4)C[C@H]3O2)no1 | 2.89
57 | CN(Cc1ccco1)Cc1ccccc1CNC(=O)c1ccncc1 | 12.1
58 | c1ccc(-c2noc(CN3CCC(c4ccn[nH]4)CC3)n2)cc1 | -15.7
59 | CCOC(=O)CCC(=O)NC(C)c1ccc(NC(=O)CC)cc1 (stereo not given) | -0.224
60 | O=C1C[C@H]2[C@@H](CCN2C(=O)c2ccccc2)N1CCN1CCOCC1 | -0.799

Row | SMILES | Percent Effect [%]
61 | Cc1nnc2n1CCN(C(=O)COCCOc1ccccc1)C2 | -37.2
62 | Cc1cc(CN(C)C(=O)NC2CCS(=O)(=O)C2)no1 (stereo not given) | 14.9
63 | CCCc1n[nH]cc1C(=O)N1CCC(c2nccn2CCOC)CC1 | 10
64 | NC(=O)Cc1ccc(NC(=O)C2CCOCC2)cc1 | 20.8
65 | COc1c(CNC2CCCc3ccccc32)c(C(C)C)nn1C (stereo not given) | -10.1
66 | O=C(NCCc1ccccn1)NC1CCN(c2ncccn2)CC1 | -12.3
67 | CN(C)c1cc2c(nn1)CCN(C(=O)C1CCc3ccccc31)C2 (stereo not given) | 5.96
68 | COc1ncc(C2CC(=O)NCc3nc4ccccn4c32)cn1 (stereo not given) | 15
69 | Cc1nn(C)c(Cl)c1C1CCCN1C(=O)c1ccc2nncn2c1 (stereo not given) | 2.44
70 | Cc1cnc(C(=O)N2CCc3ncnc(C)c3CC2)cn1 | -27.4
71 | COc1c(C2CCCN2C(=O)c2ccc(Cl)o2)c(C)nn1C (stereo not given) | 9.5
72 | O=C(c1cccnc1)N1CCC2(CC1)CCN(c1ccsc1)C2=O | -6.67
73 | CN(Cc1cnn(C)c1)C(=O)NC1CCN(Cc2ccccn2)CC1 | -5.06
74 | Cc1cc(C2CCCN2Cc2ccn(C)c(=O)c2)no1 (stereo not given) | 8.31
75 | CC(C)c1n[nH]c(C2CN(C(=O)c3csnn3)CCO2)n1 (stereo not given) | -13.5
76 | O=C(CCc1nccs1)N1CCN(c2ccccc2F)CC1 | -11.9
77 | CC(=O)N1CC(Cc2nccc3ccn(C)c23)C1 | -32.1
78 | CS(=O)(=O)N1Cc2nccn2CC(Cn2ncccc2=O)C1 (stereo not given) | -8.61
79 | Cc1nn(C)c(C)c1C1CCCN1C(=O)CCCn1cccn1 (stereo not given) | 10.6
80 | Cc1nc(NCc2cccnc2)c2c(n1)c(C)nn2C | -31.1
